# Experimental data: patent US20030180744, “High affinity oligonucleotide ligands to growth factors” (GILEAD SCIENCES, INC., published 2003)
# Legend:
# Test in all cases: filter; Kd target / Kd hKGF
# [1] = molecular target: bFGF (Homo sapiens, UniProt P09038 P09038:143-288); conditions: tags: R&D Systems; pseudoknot; ssRNA; 2'-F pyrimidines
# [2] = molecular target: aFGF (Homo sapiens, UniProt P05230 P05230:16-155); conditions: tags: R&D Systems; pseudoknot; ssRNA; 2'-F pyrimidines
# [3] = molecular target: T1, KGF (rat) (Rattus norvegicus, UniProt Q02195 Q02195:32-194); conditions: tags: QED Advanced Research Technologies; pseudoknot; ssRNA; 2'-F pyrimidines
# T1 sequence: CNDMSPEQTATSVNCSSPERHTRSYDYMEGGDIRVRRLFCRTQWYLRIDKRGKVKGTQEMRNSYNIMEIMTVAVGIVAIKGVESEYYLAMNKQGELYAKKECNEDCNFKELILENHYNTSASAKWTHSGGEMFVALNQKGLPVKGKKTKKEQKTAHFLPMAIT
# Sequence of bFGF (P09038 143-288, one chain of several): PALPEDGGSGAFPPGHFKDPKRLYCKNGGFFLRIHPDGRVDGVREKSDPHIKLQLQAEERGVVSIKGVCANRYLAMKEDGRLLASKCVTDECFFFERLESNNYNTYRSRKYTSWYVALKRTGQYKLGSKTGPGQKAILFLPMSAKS
# Sequence of aFGF (P05230 16-155, one chain of several): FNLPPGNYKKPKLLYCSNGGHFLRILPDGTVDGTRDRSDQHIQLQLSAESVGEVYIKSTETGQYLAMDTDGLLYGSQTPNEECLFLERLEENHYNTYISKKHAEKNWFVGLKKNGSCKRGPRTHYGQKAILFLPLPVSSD
sequence,measurement,setting,value
GGGAGGACGAUGCGGUGGUCUCCCAAUUCUAAACUUUCUCCAUCGUAUCUGGGCCAGACGACUCGCCCGA,binding signal,[1],1070
same,binding signal,[2],38600
same,binding signal,[3],1250
